High-throughput results as filed in PubChem BioAssay.
Rows were chosen to be rich in hits. Some 17% of all compounds tested hit in one or more screens of this group.
HT1080NT lethal: kills 2HG-producing HT-1080-NT fibrosarcoma cells. HT-1080-NT fibrosarcoma viability, CellTiter-Glo ATP luminescence, 48 h. Potency, µM (titrated, usually from 46.1 µM), hits mostly cytotoxic. 360,000 tested, 1.6% active. AID 686970;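 also: NT is the 2HG producing partner of a matched IDH1 knockdown line; nearly all actives have a fitted effect of over 55% in size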
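Toxicity toward the 2HG-producing NT line was scored as %Activity, normalised to DMSO and no-cell wells, from CellTiter-Glo luminescence after 48 hours' treatment.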
HepG2 tox: kills HepG2 cells in TGF-b inhibitor counter-screen; HepG2 CAGA-GFP viability, ATP luminescence, 18 h; Potency, µM (highest dose often 46.1 µM), usual class: cytotoxic; 410,000 tested, 0.76% active
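CellTiter-Glo luminescence gave cytotoxicity after 18 hours at 37 degrees C. The cells were HepG2 CAGA-GFP in 1% FBS DMEM, stimulated with 500 pg/mL TGF-beta after compound addition. %Activity was normalised to no-cell wells (complete cell-killing) and DMSO (no toxicity), and curves were fitted and classified.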
TDP1 cell noCPT: qHTS for Inhibitors of human tyrosyl-DNA phosphodiesterase 1 (TDP1): qHTS in cells in absence of CPT. DT40 Tdp1-/- hTDP1 cells, no CPT, ATP luminescence, 48 h. Potency, µM (top dose mostly 46.2 µM), hits mostly inhibitors. 420,000 tested, 15% active. AID 686978, 2013; also: nearly all actives have a fitted effect of over 55% in size
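A cellular qHTS used chicken DT40 cells lacking endogenous Tdp1 but carrying stably transfected human TDP1. Compounds were applied without camptothecin, and cell growth kinetics were judged by ATP-dependent luminescence after ≥48 hr.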
HT1080 IDH1KD tx: kills HT-1080 cells with IDH1 knockdown; HT-1080 IDH1 knockdown viability, ATP luminescence, 48 h; 360,000 tested, 2% active; AID 686971; Potency, µM (highest dose often 46.1 µM), most hits filed as cytotoxic
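Assay cells: HT-1080 with IDH1 knockdown, 750 per well, RPMI/5% FBS. Exposure: 48 h at 37 °C following 2 h pre-incubation. Read: CellTiter-Glo luminescence; fitted concentration-response, curve class assigned.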
TDP1 cell CPT: growth inhibition of DT40 Tdp1-/-;hTDP1 cells with camptothecin (screen for TDP1 inhibitors); chicken DT40 Tdp1-/-;hTDP1 cells + 20 nM CPT, ATP luminescence, 48 h; Potency, µM (series often up to 46.2 µM), usual class: inhibitors; 420,000 tested, 12% active; AID 686979; also: nearly all actives have a fitted effect of over 55% in size
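Chicken DT40 Tdp1-/- cells complemented with human TDP1, 400 cells/well, exposed to compounds plus 20 nM camptothecin for at least 48 h at 37 C; viability read as ATP content by CellTiter-Glo luminescence.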
TGFb inhibitor: blocks TGF-b signaling. HepG2 CAGA-GFP TGF-b/SMAD3 reporter, GFP fluorescence, 18 h; TGF-beta stimulated, 500 pg/mL final. Potency, µM (doses to about 46.1 µM), usual class: inhibitors. 410,000 tested, 1.2% active. AID 588855; also: nearly all actives have a fitted effect of over 65% in size
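Inhibition of TGF-beta-driven CAGA-GFP reporter expression in HEPG2 cells is measured by cellular GFP fluorescence after 18 h stimulation with 500 pg/mL recombinant TGF-beta in 1% FBS medium at 37 degrees C.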
A number is an active result; [ ] = dose if it differs, or a comment. Calls follow the shape of the dose curve; as a rule, active = well fitted curve in the direction sought with a large enough effect; inconclusive = small, poorly fitted or top-dose-only effect, or another doubt; inactive = no such curve, though single readings can be large; an effect the other way counts as inactive or inconclusive.

What do the screens show for `O=C1NC(c2ccccc2OC(F)F)Oc2ccccc21` (configuration not stated)?
HT1080NT lethal: inactive; HepG2 tox: inactive; TDP1 cell noCPT: inactive; HT1080 IDH1KD tx: inactive; TDP1 cell CPT: inactive; TGFb inhibitor: inactive

What do the screens show for `Oc1ccccc1C1C=C(c2ccc3c(c2)OCO3)NC(c2c(F)cccc2Cl)N1` (configuration not stated)?
HepG2 tox: inactive; TGFb inhibitor: inconclusive

What do the screens show for `Cc1cc([N+](=O)[O-])nn1CCCC(=O)NC1CCCCC1`?
HT1080NT lethal: inactive; HepG2 tox: inactive; TDP1 cell noCPT: inactive; HT1080 IDH1KD tx: inactive; TDP1 cell CPT: inactive; TGFb inhibitor: inactive

What do the screens show for `O=C(NCc1ccc(F)cc1)c1c(O)nc2ccccn2c1=O`?
HepG2 tox: inactive; TDP1 cell noCPT: 20.6µM; TDP1 cell CPT: inconclusive; TGFb inhibitor: inactive

What do the screens show for `Cc1ccc(-n2c(SCC(N)=O)nnc2-c2ccco2)cc1`?
HT1080NT lethal: inactive; HepG2 tox: inactive; TDP1 cell noCPT: inactive; HT1080 IDH1KD tx: inactive; TDP1 cell CPT: inactive; TGFb inhibitor: inactive

What do the screens show for `Cc1ccc(C(C)C)c(OCC(=O)Nc2ccccc2N2CCN(C)CC2)c1`?
HT1080NT lethal: inconclusive; HepG2 tox: inactive; TDP1 cell noCPT: 15µM; HT1080 IDH1KD tx: inconclusive; TDP1 cell CPT: inconclusive; TGFb inhibitor: inconclusive

How did Cc1c(CN(C)C(=O)/C=C/c2ccc([N+](=O)[O-])cc2)cnn1C do in these assays?
HT1080NT lethal: inactive; HepG2 tox: inactive; TDP1 cell noCPT: inconclusive; HT1080 IDH1KD tx: inactive; TDP1 cell CPT: 23µM; TGFb inhibitor: inactive

What do the screens show for `Cc1ccc(CN2C[C@H](Sc3ccccn3)C[C@H]2C(=O)Nc2ccc3sc(C)nc3c2)c(C)c1`?
TDP1 cell noCPT: inactive; TDP1 cell CPT: inactive[9.04 µM]

Results for Cc1ccc(C(=O)NCc2ccc(F)cc2)cc1NC(=O)c1nsc2ccccc12 ?
HepG2 tox: inactive; TDP1 cell noCPT: 23µM; TDP1 cell CPT: inconclusive; TGFb inhibitor: inconclusive

What do the screens show for `O=[N+]([O-])CC(c1ccccc1)c1c[nH]c2ccccc12` (configuration not stated)?
HT1080NT lethal: inconclusive; HepG2 tox: inactive; TDP1 cell noCPT: 5.8µM; HT1080 IDH1KD tx: 15µM; TDP1 cell CPT: 7.3µM; TGFb inhibitor: inconclusive

Results for COc1ccc(S(=O)(=O)N(CCc2ccccc2)CC(=O)NCc2ccc(C)cc2)cc1 ?
HepG2 tox: inactive; TDP1 cell noCPT: 21µM; TDP1 cell CPT: inconclusive; TGFb inhibitor: inconclusive

How did CSc1ccc(OC2(C)CCN(Cc3ccc(OC(C)C)cc3)C2)cc1 (configuration not stated) do in these assays?
HT1080NT lethal: inconclusive; HepG2 tox: inactive; TDP1 cell noCPT: inconclusive; HT1080 IDH1KD tx: inconclusive; TDP1 cell CPT: inconclusive; TGFb inhibitor: inconclusive

What do the screens show for `Cc1ccc(NC(=O)C(C)OC(=O)Cn2[nH]c(=O)c3ccccc3c2=O)cc1` (configuration not stated)?
HT1080NT lethal: inactive; HepG2 tox: inactive; TDP1 cell noCPT: inactive; HT1080 IDH1KD tx: inactive; TDP1 cell CPT: inactive; TGFb inhibitor: inactive

How did Cc1ccc2[nH]c(=O)c(CN(CCCO)Cc3nnnn3Cc3ccco3)cc2c1 do in these assays?
HepG2 tox: inactive; TDP1 cell noCPT: inconclusive; TDP1 cell CPT: inconclusive; TGFb inhibitor: inactive

Results for Cc1cccc(-c2cc(C(=O)O)c3c(-c4ccc(F)cc4)[nH]nc3n2)c1 ?
HepG2 tox: inactive; TDP1 cell noCPT: inactive; TDP1 cell CPT: inactive; TGFb inhibitor: inactive

How did Cc1noc(C)c1COc1ccccc1C(=O)N1CCN(S(=O)(=O)c2ccc(C(C)C)cc2)CC1 do in these assays?
HT1080NT lethal: inactive; HepG2 tox: inactive; TDP1 cell noCPT: 16µM; HT1080 IDH1KD tx: inactive; TDP1 cell CPT: inconclusive; TGFb inhibitor: inactive
